This is one part of a sample in which hits are shown more often than they occur.
Pf Dd2 growth: blocks in vitro growth of P. falciparum Dd2; P. falciparum Dd2 growth, SYBR Green, 72 h; AID 1347417; Potency, µM (series often up to 28.9 µM), inactives show top-dose activity, negative = inhibition, usual class: inhibitors; actives 4.3% (n = 120,000); active = well fitted inhibition curve with a large enough effect;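 note: plate controls were DMSO vehicle for no effect and reference drug for full effect; nearly all actives have a fitted effect of over 65% in size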
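Infected erythrocytes (Dd2, 0.3% parasitemia, 2.5% hematocrit final) are added to compound in RPMI-1640/Albumax II medium, grown 72 h at 37C in low oxygen, then lysed with saponin/Triton-X containing SYBR Green and read by fluorescence.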
Active calls of the source: *; i = inactive; [ ] = another dose, or the depositor's remark. Potency is the fitted concentration of half-maximal effect.

SMILES	Pf Dd2 growth
CN(Cc1ccc(-c2ccccc2)cc1)C(=O)c1ccccc1Cl	-17.6%
Cc1nc(NC2CCCCC2)ncc1C(=O)O	-9.0%
CCc1cccc(NC(=O)N(C)CC2CCOCC2)c1	-16.6%
O=C1Nc2cc(Cl)ccc2C(=O)N2C[C@H](O)C[C@@H]12	9.8%[44.1 µM]
O=C(N[C@@H]1COCC[C@@H]1OCc1ccccn1)c1n[nH]c2c1CCC2	7.7%
CCOc1ccc(NC(=O)Cn2cc(C(=O)c3ccc(F)cc3)c(=O)c3cc4c(cc32)OCCO4)cc1	9.5%
O=C(NC1CCCCC1)C1c2ccccc2C(=O)N(Cc2ccccc2)C12CCCC2 (stereo not drawn)	-1.1%
O=C(c1ccoc1)N1CCC2(CCN(Cc3ccccn3)CC2)C(CO)C1 (stereo not drawn)	-5.5%
COCCOc1ccc2c(n1)CCN(C(=O)NCCC(C)C)C2	-2.1%
Cc1ccccc1CN1C[C@@H]2C(=O)N(CCc3ccccc3)C(=O)[C@@H]2C1	-12.1%
CCc1nc2c(c(-c3ccc(Cl)cc3)n1)CN(C(=O)c1ccc(F)cc1)CC2	-3.8%
Cc1c(Cl)cccc1-n1ncc(C(=O)NCCN2CCN(C)CC2)c1C1CCN(C(=O)OC(C)(C)C)CC1	11.2µM*
Cc1ccccc1-n1nc(C)c(CCC(=O)N2CCSCC2)c1Oc1ccccc1F	-12.2%
CN1C[C@H](NC2CCC2)CCC[C@@H](C(=O)N(C)Cc2cccnc2)CC1=O	12.2%[44.1 µM]
CN(C)c1ccc2nnc(-c3cc(C(=O)N(C)c4ccccc4)ccn3)n2n1	-16.8%[44.1 µM]
CCC(=O)N1CC(=O)N(CC)C2(CCOCC2)C1	11.5%
COc1ccccc1CNC(=O)Cc1c(C)c2c(cc(C)c3c(C)c(C)oc32)oc1=O	17.2%
CC(C)n1cc(C(=O)N2C[C@@H](CN3CCOCC3)[C@@H](CO)C2)cn1	-7.5%
CN1CCN(C(=O)CN2CC3CC(C2)[C@H]2CCCC(=O)N2C3)CC1 (stereo partly drawn)	-4.3%
CCOC(=O)c1c(S(=O)(=O)N2CCCC(C(=O)N3CCN(c4cc(C)ccc4C)CC3)C2)c(C)n(C)c1C (stereo not drawn)	1µM*
CN(C)C(=O)c1cccnc1OC1CCN(S(=O)(=O)c2cccc(C(F)(F)F)c2)C1 (stereo not drawn)	-12.9%
CN(CCC(O)c1ccccc1)c1nccc(-c2cccnc2)n1 (stereo not drawn)	10µM*
CCOc1ccccc1NC(=O)N1C[C@@H](F)C[C@H]1C(=O)N1CCc2ccccc2C1	47.8%
COc1ccc(-c2nc(C3CC3)nc3c2CCN(Cc2ccsc2)CC3)cc1	10µM*
Cc1ccsc1C(=O)N1CCC2(CC1)CC(N(Cc1ccc(F)cc1)C1CC1)CCO2 (stereo not drawn)	10µM*
SMILES	Pf Dd2 growth
O=C1CC(c2ccccc2)N(C(=O)COc2ccc(F)cc2)CCCCCCN1 (stereo not drawn)	-4.4%
CCOCCCNC(=O)CCC1CCN(C(=O)c2ccccc2)CC1	-12.6%
O=C(O)C[C@@H]1CCN(C(=O)C2CC2)C[C@@H]1CCN1CCN(c2ccccn2)CC1	i
O=C(c1ccc2cc[nH]c2c1)N1CCc2c(nc3cc(-c4ccccc4)[nH]n3c2=O)C1	-0.4%
O=C(c1ccccc1-c1nn[nH]n1)N1CCOCC(O)(CN2CCCC2)C1 (stereo not drawn)	-2.1%
COc1ccc(C(=O)N2CCCCCCN(C)C(=O)[C@@H]3CCC[C@@H]32)cc1	-2.1%
CCC(Sc1nncn2c1cc1occc12)C(=O)Nc1ccc(C)c(Cl)c1 (stereo not drawn)	14.1µM*
COc1ccc(C(=O)N[C@@H]2CCC[C@@H]2C(=O)N2CCCCC2)cc1	6.4%
CC(C)(C)c1cnc([C@@H]2COCCN2Cc2ccc(Cl)cc2)[nH]1	3.98µM*
CSc1nccc(-c2cc(NCc3cccnc3)nc3[nH]ccc23)n1	10µM*
CC(=O)Nc1ccc(C(=O)N2CCC3(CC2)CN(C(=O)NC(C)C)Cc2ccccc2O3)cc1	13.3%
CC(C)NC(=O)C[C@@H]1O[C@H](CNC(=O)C2CC2)[C@@H](O)[C@H]1O	24.8%[44.1 µM]
CCN(Cc1ccccc1)Cc1c(O)ccc2c(=O)c(-c3ccccc3)c(C(F)(F)F)oc12	6.31µM*
COc1ccc(N(Cc2cccs2)C(=O)c2ccc(OC)c(Cl)c2)cc1	3.4%
CCOc1ccc(CNCc2c(C(=O)O)n(Cc3ccc(C)cc3)c3cc(C)ccc23)cc1	-1.5%
COc1ccc(OCCn2c(NC(=O)c3ccc(OC)cc3)nc3ccccc32)cc1	56.7%
COc1ccc(CC(=O)Nc2ccc3nc(Nc4cccc(Cl)c4)cc(C)c3c2)cc1OC	i
COc1ccc(NC(=O)N2CCCC(c3nn[nH]n3)C2)cc1 (stereo not drawn)	17.3%
COc1ccc(CNC(=O)C2(N3C[C@@H](C)O[C@@H](C)C3)Cc3ccccc3C2)cc1	-8.2%
COc1cc2c(cc1OC)C(COc1cc(C)cc(C)c1)N(C(=O)c1ccc(S(=O)(=O)N3CCCC3)cc1)CC2 (stereo not drawn)	3.16µM*
COc1cccc(-c2cc(-c3c(C)noc3C)cc3c2C(=O)N(C)C3=O)c1OC	i
CC(C)NC(=O)C1CCCN(c2ncnc3onc(-c4ccc(F)cc4)c23)C1 (stereo not drawn)	-2.8%
O=C(O)C1=NOC2CN([S+](=O)([O-])c3cccc(C(F)(F)F)c3)CC12 (stereo not drawn)	22.2%
CCOC(=O)c1ccc(N2C(=O)Cc3cc(OCC)c(OCC)cc3C2c2ccccc2)cc1 (stereo not drawn)	39.8%
CCOCCCNC(=O)NCC12CCCC=C1NC(=O)CC2 (stereo not drawn)	-8.5%
SMILES	Pf Dd2 growth
O=C(O)c1ccc(CN2CC[C@@H](c3ccc4c(c3)OCO4)[C@H](O)C2)cc1	-13.4%
Cc1nonc1CN(C)C(=O)c1coc(COc2ccc(F)cc2Cl)n1	i
CN(CC1CCOC1)S(=O)(=O)c1cccc(F)c1 (stereo not drawn)	28.5%[5.79 µM]
CNCc1ccccc1OC	1.4%[44.1 µM]
O=C(c1ccncc1)N1CC2CCC(C1)N2Cc1cccc(-c2ccsc2)c1	7.6%
CS(=O)(=O)NC[C@H]1C[C@@H]2CCN1C[C@@H]2CN1CCc2ccccc2C1	-16.4%[44.1 µM]
CCOC(=O)N1CCc2c(sc3c2c(=O)n(CCc2ccccc2)c(=O)n3CC(=O)Nc2ccccc2C)C1	0.0%
CC[C@H]1CN(S(=O)(=O)c2c(C)noc2C)CC[C@H]1CC(=O)NCc1ccco1	-2.9%[44.1 µM]
CC(C)C(=O)N1Cc2ccccc2CC2(CCCN(CC3CCCCC3)C2)C1 (stereo not drawn)	0.251µM*
COc1ccccc1NC(=O)Cn1c(=O)c(-c2noc(C)n2)c2n(c1=O)CCCC2	29.4%
CCOc1ccc(NC(=O)Cn2cc(C(=O)c3ccc(OC)cc3)c(=O)c3cc4c(cc32)OCO4)cc1	3.7%
COc1cccc(C(=O)N2CCC(c3nn(-c4ccc(F)cc4)c(=O)[nH]3)CC2)c1	i
O=C(NCCCN1CCc2ccccc2C1)C1Cn2cccc2C(=O)N1Cc1ccccc1 (stereo not drawn)	0.891µM*
O=C(NCC1CN(C(=O)Cc2cccc(Cl)c2)CC12CN(c1ccccc1)C2)C1CC1 (stereo not drawn)	8.91µM*
CC(=O)N1CCc2c(sc3c2c(=O)n(-c2ccccc2)c(=O)n3CC(=O)Nc2cccc(C)c2)C1	-28.3%
CCOC(=O)c1ccccc1NC(=O)CN1C(=O)NC2(CCCCC2)C1=O	-10.7%

Compound activity deposited in PubChem BioAssay by National Center for Advancing Translational Sciences (NCATS).
